Experimental data reported in PubChem BioAssay AID588719 (Southern Research Specialized Biocontainment Screening …, 2011).
In all, about 1,500 compounds went through this assay and about 920 (61%) were called active. The set was probably picked from earlier hits. Some of the results follow. Results with a measured potency or affinity are listed apart. Values without a mark were called inactive. No rule for the calls is given here.

Experiment: Vero 76 cell cytotoxicity, dose response, cytotoxicity control for VEEV inhibitor project (AID 588719)
Details: Vero 76 cells viability, cytotoxicity counter-screen; series mostly up to 25 µM; viability: at the top concentration

| Compound | viability [%] |
| --- | --- |
| CCOC(=O)c1c(CN2CCOCC2)n(-c2ccccc2)c2ccc(O)cc12 | 80.8 |
| O=C(NC1CCCCC1)c1ccc2ccccc2c1O | 81.8 |
| CC(C)/C(C=O)=C(/NC1CCCCC1)c1ccccc1 | 86.3 |
| CN1c2ccccc2C(C)(C)C12CC(c1ccc(S(=O)(=O)N3CCCCC3)cc1)=NO2 (stereo not drawn) | 78.2 |
| COc1ccc(OC)c2cc3ccccc3cc12 | 86 |
| O=C(O)CCc1ccc(-c2ccccc2)n1-c1ccc(C(=O)O)cc1 | 90.1 |
| COc1cccc(C#Cc2ccc3c(c2)O[C@H](CN(C)C)[C@@H](C)CN([C@@H](C)CO)S3(=O)=O)c1 | 99.8 |
| O=C(Cc1n[nH]c(=O)c2ccccc12)OCc1c(Cl)cccc1Cl | 82.8 |
| CC(=O)c1c(O)c(C)c(O)c2c1OC1=Cc3c(c(C)nn3C)C(=O)C12C (stereo not drawn) | 84 |
| Cc1onc(-c2ccc(Cl)cc2Cl)c1-c1csc(N/N=C/c2ccccc2Cl)n1 | 70.9 |
| Cc1cccc(NC(=O)CSc2cc(C)c(C#N)c3nc4ccccc4n23)c1 | 73.1 |
| CN(C)CCNC(=O)c1cc2sc3ccccc3c2s1 | 73.9 |
| C(=N\Nc1nncc2ccccc12)/c1ccccc1 | 86.1 |
| Cc1ccc2c(Cl)cc(Cl)c(O)c2n1 | 41.4 |
| CCOC(=O)c1c(-c2cccc3ccccc23)csc1NC(=O)C1C2CCC(O2)C1C(=O)O (stereo not drawn) | 94.4 |
| CN(C)S(=O)(=O)c1cccc(C(=O)Nc2ccccc2C(=O)NC2CC2)c1 | 88.7 |
| CC(C)c1ccc(N=Cc2c(O)n(C3CC3)c(=S)[nH]c2=O)cc1 | 97.1 |
| CCOC(=O)CCCc1ccc(/C(C)=N/NC(N)=S)cc1 | 73.3 |
| CC(Sc1ccc(S(=O)(=O)N2CCOCC2)cn1)c1ccccc1Cl (stereo not drawn) | 70.6 |
| CC(C)(C)c1cc[n+](C2=C([O-])c3ccccc3C(=O)/C2=N\S(=O)(=O)c2cccs2)cc1 | 74.5 |
| Cc1ccccc1NS(=O)(=O)c1ccc(C(=O)NCc2ccccc2CN2CCCC2)cc1 | 72.2 |
| O=C(CCCOc1ccc(Cl)cc1Cl)Nc1ccccc1C(=O)O | 101 |
| O=C(Oc1oc(-c2ccco2)nc1C=Nc1ccc(Cl)cc1)c1ccco1 | 71.6 |
| CC1(C)Nc2ccccc2C(=O)N1c1ccc(Br)cc1 | 86.3 |
| COc1ccc(C/C(N)=N/OC(=O)c2cccs2)cc1 | 91.3 |
| NNC(=O)C1CCN(S(=O)(=O)c2ccc(Cl)cc2)CC1 | 86.3 |

| Compound | viability [%] |
| --- | --- |
| Cc1cc(O)c(-c2cc(C(=O)NCCc3ccc(S(N)(=O)=O)cc3)[nH]n2)cc1C | 92.2 |
| Cc1cc(C)c2c(=O)n(CC(=O)NC3CCCC3)sc2n1 | 79.1 |
| COc1ccc(-c2cc(C(=O)Nc3c(C)n(C)n(-c4ccccc4)c3=O)c3ccccc3n2)c(OC)c1 | 85 |
| Cc1cc(NC(=O)COC(=O)c2c(Cl)cccc2Cl)no1 | 83.3 |
| COc1ccc(C)c2sc(N(CCCN(C)C)C(=O)c3ccc4c(c3)OCCO4)nc12 | 71.3 |
| COc1ccccc1/C=C/C(=O)c1ccccc1 | 79.3 |
| COC(=O)CCC1(C(N)=O)CCC(=O)c2ccccc21 (stereo not drawn) | 94.8 |
| CC1(C)Cc2c(sc(NC(=O)COc3cccc4ccccc34)c2C#N)C(C)(C)N1 | 75.6 |
| OCCCNc1cc(-c2ccnc(Nc3cccc(Cl)c3)n2)ccn1 | 35.2 |
| CCCC(C)NC(=O)c1ccccc1SC (stereo not drawn) | 94 |
| CC1(C)CCCN(Cc2c(O)ccc3c(=O)c(-c4nc5ccccc5s4)c(N)oc23)C1 | 73.8 |
| CCOC(=O)C1=NNC(=O)C1 | 89.4 |
| O=C(Nc1ccc(Cl)c(Cl)c1)Nc1ccccc1C(=O)O | 86.6 |
| CCN(CC)CCN(Cc1cc2ccc(C)cc2[nH]c1=O)C(=O)Nc1ccc(Cl)cc1 | 74.2 |
| O=C(COc1cccc2ccccc12)Nc1ccc(Cl)cc1C(=O)O | 83.9 |
| CCN(CC)CCNC(=O)c1cc2cc(Br)ccc2s1 | 126 |
| CC(=O)Nc1cc[n+](CC(=O)c2cccc([N+](=O)[O-])c2)cc1 | 94.5 |
| Nc1ccc(C(=O)OCc2nc3cc4ccccc4cc3[nH]2)cc1 | 79.8 |
| C[C@@H]1CN([C@H](C)CO)C(=O)CCCn2nncc2CO[C@@H]1CN(C)C(=O)c1cc(-c2ccccc2)on1 | 84.7 |
| COc1ccc(-c2onc(C)c2-c2ccc3c(c2)OCCO3)c(O)c1 | 77.7 |
| Cc1[nH]c2ccc(-c3nnc(SCC(=O)c4ccccc4F)o3)cc2c1C | 85.8 |
| O=C(CCCN1C(=O)/C(=C\c2ccco2)SC1=S)Nc1ccc2ccccc2c1 | 81.3 |
| CCOC(=O)c1c(NC(=O)C(C)Sc2cccc[n+]2[O-])sc2c1CCN(Cc1ccccc1)C2 (stereo not drawn) | 70.2 |
| Cc1nc2c(sc3nc(N4CCOCC4)c4c(c32)CC(C)(C)OC4)c(-c2ccccc2)c1C(=O)O | 71.6 |
| CC(C)CCOC(=O)C[N+](C)(C)CCOC1CC2CCC1(C)C2(C)C (stereo not drawn) | 93.3 |
| CC(Sc1nnc(Nc2ccccc2)s1)C(=O)Nc1nc(-c2ccccc2)cs1 (stereo not drawn) | 79.9 |

| Compound | viability [%] |
| --- | --- |
| O=C1NC(=O)N(Cc2ccccc2)C(=O)/C1=C/C=C/c1ccco1 | 86.7 |
| CCOC(=O)N1CCN(S(=O)(=O)c2ccc(C(=O)N(CCCN(C)C)c3nc4ccc(CC)cc4s3)cc2)CC1 | 74.5 |
| COc1ccccc1C1CCCN1Cc1nc(-c2ccc(C)s2)oc1C (stereo not drawn) | 70.5 |
| NCCSc1c(-c2ccc(F)cc2)[nH]c2ccccc12 | 76.5 |
| CSc1nnc2c3ccccc3n(CCc3ccccc3)c2n1 | 89.9 |
| CN(C)CC/C=C1/c2ccccc2Sc2ccc(Cl)cc21 | 72.8 |
| CCCc1cc(C(=O)Nc2cnn(Cc3ccc(F)cc3)c2)no1 | 88.8 |
| COc1cc(C2C(C#N)=C(N)Oc3c2ccc2ccccc32)ccc1OCC(=O)Nc1ccc(C)cc1 (stereo not drawn) | 72.4 |
| COc1cccc(N2C(=O)/C(=C/c3ccc(C)o3)C(=O)NC2=S)c1 | 89.4 |
| CNCCCC12CCC(c3ccccc31)c1ccccc12 | 79.4 |
| Cc1ccccc1S(=O)(=O)N(C)C[C@H]1OCc2cnnn2CCCC(=O)N([C@H](C)CO)C[C@H]1C | 95 |
| CCOc1ccccc1CNC(=O)c1cc2oc3ccccc3c2n1C | 71.7 |
| Cc1oc(C(C)(C)C)cc1-c1cc(NC(=O)c2ccc([N+](=O)[O-])cc2)n[nH]1 | 81.8 |
| COc1ccccc1[C@@]1(C)ON(c2ccccc2C(F)(F)F)C1=O | 84.1 |
| COc1ccc(C2(C)ON(c3ccccc3C(F)(F)F)C2=O)cc1 (stereo not drawn) | 81 |
| O=C(CCN1C(=O)/C(=C/c2ccccc2F)SC1=S)NCCc1ccc(O)cc1 | 80.2 |
| O=C(O)CCN1C(=O)/C(=C2\C(=O)N(Cc3ccc(F)cc3)c3ccccc32)SC1=S | 100 |
| COc1cc(NC(C)CCCN)c2nc(C)ccc2c1Oc1ccc(F)cc1 (stereo not drawn) | 82.5 |
| O=c1c2ccccc2nc(-c2ccoc2)n1CCc1ccccc1 | 78.6 |
| CCc1[nH]nc(C(=O)NC2CCCc3c2cnn3-c2cc(C)cc(C)c2)c1C (stereo not drawn) | 77.9 |
| COc1ccc(OCCn2c(C)nc3ccccc32)cc1 | 101 |
| CCCCCCCCCCOC(=O)Cn1c(COc2cccc(OC)c2)[n+](C)c2ccccc21 | 72 |
| O=C(CSC1=Nc2ccccc2C2CC=NN12)Nc1ccc2c(c1)OCO2 (stereo not drawn) | 85 |
| NC(=O)c1ccc(NC(=O)COC(=O)C2COc3ccccc3O2)cc1 (stereo not drawn) | 86.2 |
| C=CCn1c(SCC(=O)NNC(=O)Nc2cccc(Cl)c2)nnc1-c1ccccc1 | 99.4 |
| NS(=O)(=O)c1cccc(NC(=O)CN2C(=O)C(=O)N(Cc3ccccc3)C2=O)c1 | 98.3 |

| Compound | viability [%] |
| --- | --- |
| O=C(COC(=O)COc1ccccc1)Nc1ccc(Br)cc1F | 95 |
| CN(CCC#N)C(=O)COC(=O)c1ccc2[nH]c3c(c2c1)CCCC3 | 87.1 |
| Cc1ccc([C@H]2C[C@H](n3cc(-c4ccc(F)cc4)nn3)[C@@H](O)CN2CC2CCCCC2)cc1 | 76.3 |
| Cc1nc(-c2ccccc2)sc1C(=O)/C=C/c1ccccc1 | 83.9 |
| O=C(Nc1ncc(Cc2ccccc2Cl)s1)C1CCCO1 (stereo not drawn) | 92.1 |
| O=C1Nc2cc3c(cc2C1=O)sc1ccccc13 | 101 |
| Cc1nc(S/C(C(=O)O)=C2/C(=O)Nc3ccccc32)n[nH]1 | 96.2 |
| O=C(C=Cc1cccs1)c1cccs1 | 88.5 |
| CN1C[C@H](CNC(=O)OCc2ccccc2)C[C@@H]2c3cccc4c3c(cn4C)C[C@H]21 | 71.6 |
| Cc1ccc2c(c1)cc(C(=O)NCc1ccccc1)n2C | 77.6 |
| CCn1c(O)c(/C=N/NC(=O)c2ccccc2)c(=O)[nH]c1=S | 94.8 |
| COc1ccc(/C=N/NC(=O)c2cccnc2)cc1COc1ccc(NC(C)=O)cc1 | 79.2 |
| O=[N+]([O-])c1cccc(-c2c[n+]3c(n2-c2ccccc2)SCC3)c1 | 102 |
| COc1cc(/C=C2/SC(=S)N(CCC(=O)N3CCN(C)CC3)C2=O)cc(OC)c1OC | 75.2 |
| COCCN(Cc1nc(-c2ccc(-c3ccccc3)cc2)oc1C)C(C)C | 72 |
| COc1cccc(NC(=S)N(CCCN2CCCC2)Cc2cccn2Cc2ccc(Cl)cc2)c1 | 81.5 |
| O=C(Cc1c[nH]c2ccccc12)Nc1nnc(C2CC2)s1 | 74.5 |
| COc1ccc(NC(=O)[C@H](Cc2c[nH]c3ccccc23)NC(=O)[C@@H]2Cc3ccccc3CN2)cc1 | 71.8 |
| O=C1C2CCCN2C(c2ccccc2)N1c1ccc(Cl)cc1 (stereo not drawn) | 70.4 |
| CC(=O)c1c(C)cc(C)c(CSc2nc(C)cc(=O)[nH]2)c1C | 83.9 |
| CCc1ccc([C@@H]2C[C@H]3[C@@H](CN2S(=O)(=O)c2ccc(C)cc2)C(=O)C[C@@H](c2ccc(Cl)cc2)N3S(=O)(=O)c2ccccc2C)cc1 | 84.9 |
| Cc1cc2nc(/N=C(\N)NC(=O)C(C)C)nc(C)c2cc1C | 77.7 |
| O=c1c2ccccc2[nH]c(=S)n1CCCN1CCN(c2ccccc2)CC1 | 88.5 |
| O=c1c2ccccc2[nH]c(=S)n1CCCN1CCN(c2ccccc2F)CC1 | 78.4 |
| COc1ccc(S(=O)(=O)Nc2ccc3c(c2)C(=O)N([C@H](C)CO)C[C@H](C)[C@@H](CN(C)C(=O)Nc2ccc(C(F)(F)F)cc2)OCCCC[C@H](C)O3)cc1 | 90.9 |
